# Measured values as given in the supplement of paper PMC10849652.
# Of roughly 7,900 targets only a part is listed; those with a hit were picked by preference. About 0.6% of all pairs of compound and target were hits. Unmarked numbers belong to inactive results.
# Experiments:
# Experiment in all cases: log2 fold change, soluble protein after heating vs DMSO (PISA); higher = thermal stabilisation; K562 cells, 10 uM, 30 min; active = over 0.2 and 3.5 SD of the protein, either way, in both replicates (recomputed)
# IRAK-1-4 Inhibitor I = compound: C1COCCN1CCN2C3=CC=CC=C3N=C2NC(=O)C4=CC(=CC=C4)[N+](=O)[O-] [IRAK-1-4 Inhibitor I]
# Method in brief: (§1)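 Values are thermal stability changes relative to control samples and are taken from duplicates. They are stated as log2 fold changes. Before quantification by TMTpro 16plex LC-MS/MS with equalised channel sums, K562 cells at 2×10^6 cells/mL were treated with 10 μM compound for 30 min, heated in aliquots for 3 min across 48°C-58°C, pooled, extracted in PBS with 0.5% NP-40 at 4°C, and centrifuged at 21,000xg for 90 min to give the soluble supernatant.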
# ibrutinib = compound: C=CC(=O)N1CCC[C@@H](n2nc(-c3ccc(Oc4ccccc4)cc3)c3c(N)ncnc32)C1 [ibrutinib]
# Method in brief: as §1
# [1] = compound: CC(=O)c1cnc2ccc(-c3cc(Cl)c(O)c(Cl)c3)nc2c1N[C@H]1CC[C@H](CN(C)C)CC1
# Method in brief: as §1
# ralimetinib = compound: CC(C)(C)Cn1c(N)nc2ccc(-c3[nH]c(C(C)(C)C)nc3-c3ccc(F)cc3)nc21 [ralimetinib]
# Method in brief: as §1
# [2] = compound: CC(C)(O)CC(=O)NCCn1ccc2ncnc(Nc3ccc(Oc4cccc(C(F)(F)F)c4)c(Cl)c3)c21
# Method in brief: as §1
# [3] = compound: CC(C)C1=C2N=C(C=C(N2N=C1)NCC3=CC=CC=C3)NCCCCCCN
# Method in brief: as §1
# [4] = compound: CC(C)C[C@@H](C=O)NC(=O)[C@H](CC(C)C)NC(=O)[C@H](CC(C)C)NC(=O)OCc1ccccc1
# Method in brief: as §1
# pinometostat = compound: CC(C)N(C[C@H]1O[C@@H](n2cnc3c(N)ncnc32)[C@H](O)[C@@H]1O)[C@H]1C[C@@H](CCc2nc3cc(C(C)(C)C)ccc3[nH]2)C1 [pinometostat]
# Method in brief: as §1
# [5] = compound: CC1=C(C(CC(=O)N1)C2=CC=C(C=C2)C(F)(F)F)C(=O)NC3=C(C=C4C(=C3)C=NN4)F
# Method in brief: as §1
# [6] = compound: CC1=C(C2=C(C=C1)C(=O)C3=CC=CC=C3N2CCCN)C
# Method in brief: as §1
# Chain of UniProt P06400 (P06400 whole entry, looked up): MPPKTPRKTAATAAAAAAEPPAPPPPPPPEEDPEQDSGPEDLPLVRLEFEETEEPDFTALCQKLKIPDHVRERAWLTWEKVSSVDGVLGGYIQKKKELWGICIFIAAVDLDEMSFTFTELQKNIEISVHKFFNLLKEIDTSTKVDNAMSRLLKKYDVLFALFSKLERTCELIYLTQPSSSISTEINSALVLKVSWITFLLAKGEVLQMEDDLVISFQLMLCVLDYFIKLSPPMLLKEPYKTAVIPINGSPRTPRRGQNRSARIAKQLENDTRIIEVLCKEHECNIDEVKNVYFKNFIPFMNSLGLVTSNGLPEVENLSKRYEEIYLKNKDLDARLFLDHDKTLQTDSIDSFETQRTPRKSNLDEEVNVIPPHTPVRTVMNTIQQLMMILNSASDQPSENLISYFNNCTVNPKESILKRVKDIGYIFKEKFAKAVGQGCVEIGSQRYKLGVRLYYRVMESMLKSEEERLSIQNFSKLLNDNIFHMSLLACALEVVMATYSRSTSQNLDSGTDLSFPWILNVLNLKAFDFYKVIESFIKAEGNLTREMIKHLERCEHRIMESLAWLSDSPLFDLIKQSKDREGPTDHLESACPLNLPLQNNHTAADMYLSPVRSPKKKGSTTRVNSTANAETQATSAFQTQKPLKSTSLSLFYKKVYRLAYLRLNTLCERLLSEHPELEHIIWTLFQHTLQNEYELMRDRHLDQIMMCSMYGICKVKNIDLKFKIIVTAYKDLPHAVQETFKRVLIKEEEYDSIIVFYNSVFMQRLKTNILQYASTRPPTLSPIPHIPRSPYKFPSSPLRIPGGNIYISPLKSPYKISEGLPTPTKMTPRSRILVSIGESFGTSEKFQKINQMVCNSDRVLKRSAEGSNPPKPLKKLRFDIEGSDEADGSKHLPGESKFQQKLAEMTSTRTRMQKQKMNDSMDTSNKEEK
# Chain of UniProt Q5T8P6 (Q5T8P6 whole entry, looked up): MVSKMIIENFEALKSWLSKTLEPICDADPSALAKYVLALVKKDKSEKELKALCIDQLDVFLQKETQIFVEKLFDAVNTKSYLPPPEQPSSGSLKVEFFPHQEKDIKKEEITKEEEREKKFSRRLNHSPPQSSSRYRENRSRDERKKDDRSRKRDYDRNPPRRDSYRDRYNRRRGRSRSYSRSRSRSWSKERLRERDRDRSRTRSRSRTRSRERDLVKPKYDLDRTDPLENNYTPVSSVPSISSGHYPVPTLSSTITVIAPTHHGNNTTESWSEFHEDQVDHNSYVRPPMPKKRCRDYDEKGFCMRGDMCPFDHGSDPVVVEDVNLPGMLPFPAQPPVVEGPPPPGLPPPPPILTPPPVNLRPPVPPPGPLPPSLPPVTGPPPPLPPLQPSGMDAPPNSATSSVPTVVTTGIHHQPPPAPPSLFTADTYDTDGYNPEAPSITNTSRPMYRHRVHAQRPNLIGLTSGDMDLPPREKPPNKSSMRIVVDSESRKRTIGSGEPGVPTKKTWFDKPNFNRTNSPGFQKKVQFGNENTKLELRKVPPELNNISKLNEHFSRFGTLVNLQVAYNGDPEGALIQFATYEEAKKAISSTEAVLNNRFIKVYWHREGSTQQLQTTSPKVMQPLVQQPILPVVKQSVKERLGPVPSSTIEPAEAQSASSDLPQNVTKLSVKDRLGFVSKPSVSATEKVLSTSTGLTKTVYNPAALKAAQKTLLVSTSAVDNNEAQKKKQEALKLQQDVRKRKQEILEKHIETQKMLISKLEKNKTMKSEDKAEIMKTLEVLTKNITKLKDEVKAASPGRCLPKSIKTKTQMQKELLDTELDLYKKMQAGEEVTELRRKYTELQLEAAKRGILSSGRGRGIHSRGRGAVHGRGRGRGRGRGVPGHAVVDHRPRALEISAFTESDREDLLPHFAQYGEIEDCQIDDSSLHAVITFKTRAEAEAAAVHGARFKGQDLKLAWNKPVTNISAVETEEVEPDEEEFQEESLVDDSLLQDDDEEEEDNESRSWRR
# Chain of UniProt Q13530 (Q13530 whole entry, looked up): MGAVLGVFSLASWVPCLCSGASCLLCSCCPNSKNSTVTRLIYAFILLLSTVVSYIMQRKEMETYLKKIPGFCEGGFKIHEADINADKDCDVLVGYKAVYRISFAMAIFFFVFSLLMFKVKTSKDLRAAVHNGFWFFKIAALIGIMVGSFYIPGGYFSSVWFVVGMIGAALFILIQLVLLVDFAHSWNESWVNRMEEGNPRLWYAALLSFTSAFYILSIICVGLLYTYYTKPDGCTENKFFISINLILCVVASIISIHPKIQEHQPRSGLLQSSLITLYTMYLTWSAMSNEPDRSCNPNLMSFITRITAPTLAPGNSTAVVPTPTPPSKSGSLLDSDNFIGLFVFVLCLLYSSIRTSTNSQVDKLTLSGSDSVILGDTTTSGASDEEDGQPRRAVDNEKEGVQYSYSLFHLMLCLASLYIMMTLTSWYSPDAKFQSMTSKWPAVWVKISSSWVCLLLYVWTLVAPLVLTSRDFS
# Chain of UniProt P52306 (P52306 whole entry, looked up): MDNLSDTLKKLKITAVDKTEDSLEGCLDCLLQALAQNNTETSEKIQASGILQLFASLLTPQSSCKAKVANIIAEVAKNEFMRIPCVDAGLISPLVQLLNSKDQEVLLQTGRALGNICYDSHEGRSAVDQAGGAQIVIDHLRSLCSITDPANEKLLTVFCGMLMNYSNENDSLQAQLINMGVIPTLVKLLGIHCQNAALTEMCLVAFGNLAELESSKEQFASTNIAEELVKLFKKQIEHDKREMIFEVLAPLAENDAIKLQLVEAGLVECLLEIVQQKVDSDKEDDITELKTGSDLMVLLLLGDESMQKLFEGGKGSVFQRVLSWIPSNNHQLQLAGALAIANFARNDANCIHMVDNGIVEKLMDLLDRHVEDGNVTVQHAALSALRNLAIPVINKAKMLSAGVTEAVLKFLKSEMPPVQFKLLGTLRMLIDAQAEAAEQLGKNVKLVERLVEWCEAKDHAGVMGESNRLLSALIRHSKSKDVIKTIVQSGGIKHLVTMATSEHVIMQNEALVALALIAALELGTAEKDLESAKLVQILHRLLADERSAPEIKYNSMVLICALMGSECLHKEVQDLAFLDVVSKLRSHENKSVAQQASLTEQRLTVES
# Chain of UniProt Q5VTB9 (Q5VTB9 whole entry, looked up): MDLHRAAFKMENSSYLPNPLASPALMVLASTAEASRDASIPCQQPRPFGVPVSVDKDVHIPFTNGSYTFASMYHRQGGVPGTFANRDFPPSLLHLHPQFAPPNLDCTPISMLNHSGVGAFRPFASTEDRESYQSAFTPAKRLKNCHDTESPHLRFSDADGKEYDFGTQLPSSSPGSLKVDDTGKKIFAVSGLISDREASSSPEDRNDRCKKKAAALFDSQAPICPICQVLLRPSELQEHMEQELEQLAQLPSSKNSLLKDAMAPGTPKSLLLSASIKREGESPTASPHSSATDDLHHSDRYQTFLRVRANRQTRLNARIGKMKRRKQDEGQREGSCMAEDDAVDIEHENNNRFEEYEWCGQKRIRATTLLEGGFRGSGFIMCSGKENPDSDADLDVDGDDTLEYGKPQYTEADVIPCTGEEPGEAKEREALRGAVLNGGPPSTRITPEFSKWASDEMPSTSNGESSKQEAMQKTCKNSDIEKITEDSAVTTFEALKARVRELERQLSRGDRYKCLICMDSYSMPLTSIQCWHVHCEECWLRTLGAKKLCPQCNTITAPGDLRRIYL
# Chain of UniProt Q99643 (Q99643 whole entry, looked up): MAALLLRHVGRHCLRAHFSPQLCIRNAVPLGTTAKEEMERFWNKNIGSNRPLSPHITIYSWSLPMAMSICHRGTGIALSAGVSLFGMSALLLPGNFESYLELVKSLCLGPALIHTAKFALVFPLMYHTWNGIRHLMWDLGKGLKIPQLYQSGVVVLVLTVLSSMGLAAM
# Chain of UniProt Q8NBN7 (Q8NBN7 whole entry, looked up): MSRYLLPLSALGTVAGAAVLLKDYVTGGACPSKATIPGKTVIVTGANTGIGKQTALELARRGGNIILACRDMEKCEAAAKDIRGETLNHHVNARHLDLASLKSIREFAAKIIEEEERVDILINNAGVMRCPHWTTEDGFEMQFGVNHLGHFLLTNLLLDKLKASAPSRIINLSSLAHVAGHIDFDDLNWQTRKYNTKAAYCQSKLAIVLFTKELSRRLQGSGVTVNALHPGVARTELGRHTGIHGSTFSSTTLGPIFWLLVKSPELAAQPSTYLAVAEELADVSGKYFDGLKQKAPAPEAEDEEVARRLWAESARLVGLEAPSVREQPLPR
# Chain of UniProt Q9NW64 (Q9NW64 whole entry, looked up): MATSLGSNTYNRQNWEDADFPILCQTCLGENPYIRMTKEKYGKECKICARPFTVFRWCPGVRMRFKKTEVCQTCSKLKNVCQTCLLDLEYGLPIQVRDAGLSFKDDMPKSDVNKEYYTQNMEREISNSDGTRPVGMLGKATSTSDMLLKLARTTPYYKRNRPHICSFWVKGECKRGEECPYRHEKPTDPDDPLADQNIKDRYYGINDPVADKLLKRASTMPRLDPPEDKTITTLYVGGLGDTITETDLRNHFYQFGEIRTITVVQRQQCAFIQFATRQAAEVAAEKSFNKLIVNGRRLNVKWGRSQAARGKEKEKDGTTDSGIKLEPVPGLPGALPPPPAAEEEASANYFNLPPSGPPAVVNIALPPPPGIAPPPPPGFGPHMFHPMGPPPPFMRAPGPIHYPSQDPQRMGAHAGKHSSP
# Chain of UniProt P51151 (P51151 whole entry, looked up): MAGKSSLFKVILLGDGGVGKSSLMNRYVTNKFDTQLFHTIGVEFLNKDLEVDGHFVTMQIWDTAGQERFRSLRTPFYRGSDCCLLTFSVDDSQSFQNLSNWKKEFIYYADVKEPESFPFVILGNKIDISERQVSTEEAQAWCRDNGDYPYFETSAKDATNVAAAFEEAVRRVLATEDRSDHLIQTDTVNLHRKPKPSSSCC
# Chain of UniProt P62070 (P62070 whole entry, looked up): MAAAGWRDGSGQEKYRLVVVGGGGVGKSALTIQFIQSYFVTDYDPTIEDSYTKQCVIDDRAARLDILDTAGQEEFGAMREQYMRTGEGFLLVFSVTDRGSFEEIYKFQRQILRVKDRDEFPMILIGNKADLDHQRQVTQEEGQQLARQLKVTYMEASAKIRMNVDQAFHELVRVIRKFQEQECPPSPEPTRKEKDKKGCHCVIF
Target,log2 fold change (IRAK-1-4 Inhibitor I),log2 fold change (ibrutinib),log2 fold change [1],log2 fold change (ralimetinib),log2 fold change [2],log2 fold change [3],log2 fold change [4],log2 fold change (pinometostat),log2 fold change [5],log2 fold change [6]
RBM26 isoform 2 (UniProt Q5T8P6),-0.086,0.032,-0.179,-0.021,-0.16,-0.295,0.024,-0.022,0.014,0.06
SERINC3 (UniProt Q13530),-0.006,-0.01,-0.027,-0.14,-0.304,-0.399 (active),0.17,-0.01,0,-0.039
RPS14 (UniProt P62263),-0.178,0.03,0.079,0.135,-0.014,-0.016,0.003,-0.013,0.035,-0.586 (active)
SERINC1 (UniProt Q9NRX5),0,0.023,0,-0.106,-0.235,-0.568 (active),0.095,-0.022,0.038,0
RAC3 (UniProt P60763),0.115,0.022,0.104,-0.008,0.032,0.082,-0.009,-0.081,0.003,0.102
RBM22 (UniProt Q9NW64),0.014,-0.032,0.029,0.048,0.071,0.068,0.104,0.015,0.041,0.124
RSRC1 (UniProt Q96IZ7),-0.062,0.034,-0.178,-0.01,0.056,-0.071,0.009,-0.017,-0.012,0.047
RALA (UniProt P11233),-0.005,0.038,0.018,-0.113,0.096,0.103,-0.033,-0.123,-0.024,0.054
RBM27 (UniProt Q9P2N5),-0.123,0.023,-0.338 (active),-0.045,-0.063,-0.479 (active),0.042,0.028,0.088,0.05
RDH10 (UniProt Q8IZV5),0.076,0.159,-0.07,0.008,0.075,0.069,-0.043,-0.018,0.007,0.007
RRP12 (UniProt Q5JTH9),-0.018,-0.1,0.201,0.331,0.006,0.272,0.243,0.315,-0.051,-0.107
RPA1 (UniProt P27694),-0.026,-0.022,-0.03,-0.008,-0.053,-0.019,-0.027,-0.021,-0.007,0.202
RELA (UniProt Q04206),-0.011,-0.002,0.022,0.025,0,-0.018,0.031,0.003,-0.022,-0.054
SFXN5 (UniProt Q8TD22),0.225,-0.048,-0.013,-0.001,-0.175,-0.083,0.187,0.03,0.008,0.09
SLC1A5 (UniProt Q15758),0.035,0.028,0.013,0.046,-0.002,0.23,-0.052,-0.034,-0.012,-0.014
RRAS2 isoform 4 (UniProt P62070),0.011,0.097,-0.009,-0.023,0.242,0.077,0.005,-0.034,-0.019,0.077
RPS19 (UniProt P39019),-0.085,0.052,0.05,0.064,0.03,-0.025,0.039,0.084,0.026,-0.523 (active)
RAB9A (UniProt P51151),0.018,0.018,-0.001,-0.001,-0.014,-0.126,-0.008,-0.027,-0.021,0.06
SEC16A isoform 5 (UniProt O15027),-0.136,-0.062,-0.069,0.172,-0.177,-0.282 (active),0.046,0.097,-0.027,0.025
RDH13 (UniProt Q8NBN7),0.012,0.03,-0.054,-0.031,-0.061,-0.184,-0.029,-0.057,-0.051,0.111
RB1 (UniProt P06400),0.015,0.025,-0.761 (active),-0.06,-0.054,-0.386 (active),0.032,-0.006,-0.007,-0.035
SENP6 (UniProt Q9GZR1),0.005,-0.018,-0.063,-0.031,-0.058,0.094,0.043,0.004,-0.028,0.057
RBM33 (UniProt Q96EV2),-0.058,0.024,-0.063,0.014,0.046,-0.018,-0.01,-0.01,0.001,-0.282 (active)
SGPL1 (UniProt O95470),-0.05,-0.018,-0.045,0.159,0.017,0.06,0.002,0.1,-0.025,0.146
SDHC (UniProt Q99643),0.095,0.004,0.025,-0.055,-0.185,0.012,-0.286,-0.086,0.193,0.108
RNF220 (UniProt Q5VTB9),0.017,-0.032,-0.02,-0.045,0.021,-0.011,-0.046,-0.076,-0.023,0.004
RPS6KA2 isoform 2 (UniProt Q15349),0.001,-0.066,-0.178,-0.492 (active),-0.082,-0.082,0.07,0.01,0.016,0.006
SEPTIN5 (UniProt Q99719),0.014,-0.013,-0.031,-0.084,-0.03,0.034,-0.051,-0.041,-0.005,0.011
RAP1GDS1 isoform 5 (UniProt P52306),-0.044,-0.098,0.04,0.005,-0.114,-0.277 (active),-0.005,0.067,0.011,0.008
ROCK2 (UniProt O75116),-0.037,-0.052,-0.137,0.032,-0.049,-0.138,0.034,0.021,0.29 (active),0
